Inconclusive results are not listed. Active and inactive are the calls of the source. Rule for the calls: active = hit-call score of the fitted dose curve at least 0.9, where 1 is the maximum; inconclusive = response in the unintended direction; inactive = score below 0.9.
Test: CLD_ACTIN_6hr: CellzDirect (CLD) Gene Expression Assay for Baseline Control (Actin) at 6 hours (AID 2283676);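 note: active means increased actin mRNA relative to DMSO vehicle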
Experimental: CLD_6hr is a cell-based, multiplexed-readout assay that uses hepatocyte, a human liver primary cell, with measurements taken at 6 hours after chemical dosing in a 96-well plate.CLD_ACTIN_6hr is one of 16 assay component(s) measured or calculated from the CLD_6hr assay. It is designed to make measurements of mRNA induction, a form of inducible reporter, as detected with chemiluminescence signals by Quantitative Nuclease Protection Assay (qNPA) technology.Data from the assay component CLD_ACTIN_6hr was analyzed at the endpoint, CLD_ACTIN_6hr, in the positive analysis fitting direction relative to DMSO as the negative control and baseline of activity. Using a type of inducible reporter, gain-of-signal activity can be used to understand changes in the reporter gene as they relate to the gene ACTA1. Furthermore, this assay endpoint can be referred to as a secondary readout, because this assay has produced multiple assay endpoints where this one serves a background control function. To generalize the intended target to other relatable targets, this assay endpoint is annotated to the background measurement intended target family, where subfamily is baseline control.
Human hepatocyte cultures were treated daily for two consecutive days with fresh dosing solutions containing appropriate concentrations of the 320 ToxCast chemicals (chemical identities were blinded to CellzDirect and other ToxCast collaborators), vehicle control (0.2% DMSO), and positive control inducers as summarized in Table 1. Due to the large number of treatment groups and chemicals examined, the ToxCast chemicals were divided into two groups (spanning two independent cultures of hepatocytes from separate donor preparations (Hu778: ToxCast plates 1 and 2; Hu776: ToxCast plates 3 and 4). Each preparation of human hepatocyte cultures was treated with respective vehicle control, medium only control, set of six positive controls/reference chemicals for the five hepatic receptor pathways, and a subset of eight of the ToxCast chemicals (indoxacarb, pyrithiobac-sodium, norflurazon, cyhalofop-butyl, methomyl, thiram, acetochlor, and propiconazole). These replicate data, coupled with internal replicates designed within the blinded ToxCast chemical library, provided additional data to evaluate interindividual differences between hepatocyte preparations and their potential impact on chemical profiles.Cell morphology and integrity were evaluated using phase-contrast microscopy as an indicator of hepatocyte cell health (Tyson & Green, 1987). Cultures for each treatment group (i.e., media, vehicle [0.2% DMSO], positive control inducers [multiple concentrations], and the ToxCast chemicals [multiple concentrations]) were observed and cell morphology was assessed relative to vehicle control cultures at each harvest time point (0, 6, 24, or 48 h). […] Images were evaluated at the conclusion of the study to assess changes in cell integrity and account for the effects of chemical exposure on uncharacteristic changes in concentration-dependent gene expression profiles. The results from these determinations of apparent cytotoxicity were annotated (yes/no) alongside the corresponding qNPA data for reference.At the conclusion of each treatment period, hepatocyte cultures (96-well) were washed with 1 volume of HBSS, lysed by addition of 25 ul ArrayPlate lysis buffer (HTG, Tucson, AZ), and 70 ul/well of Denaturation Oil, denatured by incubation at 95C for 10 min, and frozen at approximately -70C until analysis by nuclease protection assay (qNPA) (Roberts et al., 2007). For qNPA analysis, cell lysates were thawed at 50C for approximately 30 min, qNPA probes were added, and samples were incubated at 95C for 10 min to begin the detection process by denaturing the target RNA, dissociating the duplexes and secondary structure hybridization. At the conclusion of the hybridization period, S1 nuclease reagent was added to each sample to digest all nonprotected nucleotides at 50C for 60-90 min. […]

**Q.** With Clc1nc(Cl)nc(Nc2ccccc2Cl)n1 as the molecule, how does the outcome read?
**A.** inactive

**Q.** For CC(C)N1C(=O)N(c2ccccc2)CSC1=NC(C)(C)C, which outcome is on record?
**A.** inactive

**Q.** For COc1cc(OC)nc(NC(=O)NS(=O)(=O)c2ncccc2OCC(F)(F)F)n1, which outcome is on record?
**A.** inactive

**Q.** Which outcome does the source give for COC(=O)NS(=O)(=O)c1ccc(N)cc1 here?
**A.** inactive

**Q.** For O=C(Nc1ccccc1-c1ccc(Cl)cc1)c1cccnc1Cl, which outcome is on record?
**A.** inactive

**Q.** For Cc1nc(N(C)C)nc(OC(=O)N(C)C)c1C, which outcome is on record?
**A.** inactive

**Q.** With COP(=S)(OC)Oc1ccc([N+](=O)[O-])c(C)c1 as the molecule, how does the outcome read?
**A.** inactive

**Q.** For CCCCC(C#N)(Cn1cncn1)c1ccc(Cl)cc1 (stereo not given), which outcome is on record?
**A.** inactive

**Q.** With CSC(=O)c1c(C(F)F)nc(C(F)(F)F)c(C(=O)SC)c1CC(C)C as the molecule, how does the outcome read?
**A.** inactive

**Q.** For O=P(O)(O)CCCl, which outcome is on record?
**A.** inactive

**Q.** With CCSC(=O)N1CCCCCC1 as the molecule, how does the outcome read?
**A.** inactive

**Q.** With Cn1c(-c2ccccc2)cc(-c2ccccc2)[n+]1C as the molecule, how does the outcome read?
**A.** inactive

**Q.** With CC(C)Nc1nc(Cl)nc(NC(C)C)n1 as the molecule, how does the outcome read?
**A.** inactive

**Q.** With COCC(C)N(C(=O)CCl)c1c(C)csc1C (stereo not given) as the molecule, how does the outcome read?
**A.** inactive

**Q.** Which outcome does the source give for COP(=S)(OC)SCn1nnc2ccccc2c1=O here?
**A.** inactive

**Q.** With Clc1cccc(C(Cl)(Cl)Cl)n1 as the molecule, how does the outcome read?
**A.** inactive

**Q.** Which outcome does the source give for C=C(C)CN(CC)c1c([N+](=O)[O-])cc(C(F)(F)F)cc1[N+](=O)[O-] here?
**A.** inactive

**Q.** Which outcome does the source give for CC(C)N1C(=O)c2ccccc2NS1(=O)=O here?
**A.** inactive

**Q.** For CC1(C)CCC(=Cc2ccc(Cl)cc2)C1(O)Cn1cncn1 (stereo not given), which outcome is on record?
**A.** inactive

**Q.** Which outcome does the source give for CC(C)NC(=O)N1CC(=O)N(c2cc(Cl)cc(Cl)c2)C1=O here?
**A.** inactive

**Q.** With CCNP(=S)(OC)O/C(C)=C/C(=O)OC(C)C (stereo not given) as the molecule, how does the outcome read?
**A.** inactive

**Q.** For CCCCC(O)(Cn1cncn1)c1ccc(Cl)cc1Cl (stereo not given), which outcome is on record?
**A.** inactive

**Q.** Which outcome does the source give for COCc1cnc(C2=NC(C)(C(C)C)C(=O)N2)c(C(=O)O)c1 (stereo not given) here?
**A.** inactive

**Q.** With CS(=O)(=O)c1ccc(C(=O)C2C(=O)CCCC2=O)c([N+](=O)[O-])c1 as the molecule, how does the outcome read?
**A.** inactive

**Q.** For CC1(C)CON(Cc2ccccc2Cl)C1=O, which outcome is on record?
**A.** inactive

**Q.** For COC(=O)c1c(C(F)F)nc(C(F)(F)F)c(C2=NCCS2)c1CC(C)C, which outcome is on record?
**A.** inactive

**Q.** With CC1(C)C(C(=O)OC(C#N)c2cccc(Oc3ccccc3)c2)C1(C)C (stereo not given) as the molecule, how does the outcome read?
**A.** inactive

**Q.** Which outcome does the source give for CNC(=O)N(C)c1nnc(C(C)(C)C)s1 here?
**A.** inactive

**Q.** With CN=C=S as the molecule, how does the outcome read?
**A.** inactive

**Q.** Which outcome does the source give for COC(=O)N(C(=O)N1CO[C@@]2(C(=O)OC)Cc3cc(Cl)ccc3C2=N1)c1ccc(OC(F)(F)F)cc1 here?
**A.** inactive

**Q.** Which outcome does the source give for CS(=O)(=O)c1cc(C(F)(F)F)ccc1C(=O)c1cnoc1C1CC1 here?
**A.** inactive

**Q.** With COc1ccc(-c2ccccc2)cc1NNC(=O)OC(C)C as the molecule, how does the outcome read?
**A.** inactive

**Q.** With CC1(C)C(C=C(Cl)Cl)C1C(=O)OC(C#N)c1cccc(Oc2ccccc2)c1 (stereo not given) as the molecule, how does the outcome read?
**A.** inactive

**Q.** For CCCC(=NOCC)C1=C(O)CC(CC(C)SCC)CC1=O (stereo not given), which outcome is on record?
**A.** inactive

**Q.** Which outcome does the source give for Nc1c(Cl)c(Cl)nc(C(=O)O)c1Cl here?
**A.** inactive

**Q.** For COP(=O)(OC)O/C(C)=C/C(=O)N(C)C, which outcome is on record?
**A.** inactive

**Q.** For O=C1C2CC=CCC2C(=O)N1SC(Cl)(Cl)Cl (stereo not given), which outcome is on record?
**A.** inactive

**Q.** For CCOP(=O)(OCC)Oc1nc(Cl)c(Cl)cc1Cl, which outcome is on record?
**A.** inactive

**Q.** Which outcome does the source give for CO/N=C(/C1=NOCCO1)c1ccccc1Oc1ncnc(Oc2ccccc2Cl)c1F here?
**A.** inactive

**Q.** Which outcome does the source give for CCOc1nc(C(Cl)(Cl)Cl)ns1 here?
**A.** inactive
